# From PubChem BioAssay
# “And” between values parts separate entries of the source, which are not always exact repeats. Equal entries are not always repeated. Some compounds were tested as several samples or in several runs, with calls that do not always agree. The source made the active and inactive calls. Unless noted, no stated cut-off is given here; in the data, active means parasite load remaining mostly below about 12% (no sharp cut-off); inactive means mostly above about 10%.
# Columns and labels:
# [1] = yeast 75Q aggregation reduction – 75Q-TubU reporter (AID 1593); conditions: Yeast 75Q polyglutamine aggregation reporter
# [2] = blockers of cytochrome c efflux from mitochondria – biochemical, purified mitochondria (AID 1603); conditions: stronger effect = lower value;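 further: mouse liver mitochondria challenged with calcium chloride; signal normalized to the plate average as 100%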
# [3] = polyglutamine aggregate formation blockers (AID 1604); conditions: polyglutamine-induced protein aggregation inhibition assay; stronger effect = higher value; tested at 2.5 µM
# [4] = P. berghei load reduction in hepatocytes – cell-based, HepG2, luciferase luminescence, HepG2 viability, primary screen (AID 624349);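 further: 100% = mean of DMSO negative control wells on the same plate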; conditions: P. berghei liver stage in HepG2, luciferase luminescence, concentration not given here; parasite load remaining: stronger effect = lower value; viability: measured here: HepG2 viability without parasites
# [5] = Wnt pathway potentiators raising nuclear beta-catenin – imaging, WNT3A-conditioned medium, mouse C2C12, NPC library, primary screen (AID 1117326; in the data active means nuclear beta-catenin stimulation mostly above about 4.2%, no sharp cut-off; inactive means mostly below about 10%); conditions: stronger effect = higher value
# [6] = stimulators of insulin release from INS-1E, primary screen, cell-based, 5 mM glucose, NPC library (AID 1117329;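 active means compound raises insulin release from rat beta cells at 5 mM glucose, no numeric limit stated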); conditions: rat INS-1E insulin secretion, at 10 µM, stronger effect = higher value
# [7] = growth inhibition of GSK3B-pretreated HCT116 cells – cell-based, CellTiter-Glo, 0.2 to 20 µM (AID 1117336;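 active means compounds lowering colon cancer cell viability after pretreatment blocking the GSK3B kinase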); conditions: HCT116 viability after GSK3B inhibitor, at 20 µM, stronger effect = higher value
# [8] = inhibition of endothelial tube formation, primary screen, imaging, VEGF stimulated, CD31 staining, tube area, NPC library (AID 1117340;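 active means compound that reduces growth-factor-driven endothelial tube area in a mixed cell culture, no cutoff stated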); conditions: VEGF-stimulated ADSC/ECFC co-culture, at 10 µM, stronger effect = higher value
# [9] = GLP1 release stimulators, primary, NCI-H716, NPC library (AID 1117341;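 active means compound raises GLP1 secretion from the human gut endocrine cells, with no numeric limit stated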); conditions: NCI-H716 cells, at 10 µM, stronger effect = higher value
# [10] = HCT116 colon cancer cell growth inhibition, primary screen, CellTiter-Glo luminescence, NPC library (AID 1117342;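 active means compounds that lower survival of HCT116 colon cancer cells in the luminescence readout, no numeric limit stated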); conditions: at 20 µM (top of the series)
# [11] = reduced SW480 viability measured with CellTiter-Glo, NPC library, primary (AID 1117343;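 active means compounds that lower viability of the colon cancer cells in the luminescence readout, with no numeric limit stated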); conditions: CellTiter-Glo luminescence; at 20 µM (top of the series)
# [12] = NPC library primary testing for decreased DLD-1 cell viability via CellTiter-Glo (AID 1117346;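 active means compounds that lower survival of DLD-1 colon cancer cells in the luminescence readout, no cutoff given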); conditions: DLD-1 viability, CellTiter-Glo luminescence; at 20 µM (top of the series)
# [13] = target: 6-phosphogluconate dehydrogenase, decarboxylating (Homo sapiens) (UniProt P52209); assay: inhibition of human phosphogluconate dehydrogenase – biochemical, recombinant enzyme, NADPH absorbance, primary screen (AID 1159550;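 active means at least 20% inhibition of 6-phosphogluconate dehydrogenase activity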); conditions: recombinant 6PGD, NADPH absorbance 341 nm; at 10 µM; stronger effect = higher value
# [14] = EMT-state selective cytotoxicity in co-culture – imaging, PC-3E GFP, TEM4-18 mCherry, primary screen (AID 1345086;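 active means compounds killing one labelled cell type while sparing the other, by normalised counts and ratio limits, not self-fluorescent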;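 on all read-outs here: cells exposed to compound for 72 h before imaging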;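 on red/green cell ratio (normalised): normalised mesenchymal count divided by normalised epithelial count so high means epithelial killing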); conditions: PC-3E GFP / TEM4-18 mCherry co-culture, imaging cell counts, at 1 µM; for red/green cell ratio (normalised): actives lie on both sides
# [15] = tested on: Aerobactin synthetase IucA (Klebsiella pneumoniae hvKP1); assay: IucA enzyme inhibition, primary screen, biochemical, Spectrum library (AID 1346200; call rule not given here;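 further: 100% = wells without compound and 0% = wells lacking enzyme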); conditions: malachite green pyrophosphate, A620, at 8 µM, stronger effect = lower value
# [16] = viability loss with induced miR-34 in A549 – imaging, A549 dox-inducible miR-34, nuclei and caspase counts, primary screen (AID 1347080;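 active means compounds whose cell count with miR-34 switched on is under 0.7 times the count with it off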); conditions: A549 miR-34 inducible, Hoechst nuclei count, 48 h
# [17] = MELAS cybrid and Rieske KO viability enhancers – cell-based, MELAS cybrids, Rieske KO mouse fibroblasts, CellTiter-Glo, primary screen (AID 1508586;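 active means mean z-score across replicates of 1.96 or higher in either the MELAS or the Rieske mutant cell line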;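 further: z relative to plate mean and SD of compound and empty wells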); conditions: low glucose
# [18] = target: NAD(+) hydrolase SARM1 (Homo sapiens) (UniProt Q6SZW1); assay: blocking NAD cleavage by SARM1 SAM-TIR – cell lysate, NAD-Glo luminescence (AID 1508614;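 active means compound whose remaining NAD level is above about 45 nM, limit read from the data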); conditions: SAM-TIR HEK293T lysate NADase, at 1 µM, stronger effect = higher value
# [19] = target: Mitogen-activated protein kinase 7 (Homo sapiens) (UniProt Q13164); assay: Gal4-ERK5 driven luciferase induction – cell-based, HTS, primary screen (AID 1508626;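 active means luciferase signal above three times the same-plate solvent-only control wells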;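 further: luciferase driven by Gal4-ERK5 fusion binding five Gal4 sites before minimal TATA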); conditions: HeLa Gal4-ERK5 transactivation, 18 h, at 5 µM, stronger effect = higher value
# [20] = galactose survival enhancers in mitochondrial complex I cybrids – cell-based, galactose medium, ATP luminescence, primary screen (AID 1645843;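 active means z-score of at least 1.8 in each of two replicates, scored against plate mean and spread of sample wells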;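 further: positive z means more ATP and so rescue of galactose-driven cybrid death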); conditions: complex I mutant cybrid cells, 72 h, stronger effect = higher value
# [21] = measured here: epithelial PC-3E GFP cell survival
# [22] = measured here: mesenchymal TEM4-18 mCherry cell survival
# [23] = measured here: relative caspase fold change +Dox/-Dox
# [24] = measured here: total cells with miR-34 induction, stronger effect = lower value
# [25] = measured here: total cells without miR-34 induction
# [26] = MELAS cybrid survival, CellTiter-Glo 48 h, stronger effect = higher value
# [27] = Rieske KO mouse fibroblast survival, CellTiter-Glo 72 h
# Mitogen-activated protein kinase 7 (Homo sapiens), sequence (Q13164 whole entry, looked up, the tested form may be a part): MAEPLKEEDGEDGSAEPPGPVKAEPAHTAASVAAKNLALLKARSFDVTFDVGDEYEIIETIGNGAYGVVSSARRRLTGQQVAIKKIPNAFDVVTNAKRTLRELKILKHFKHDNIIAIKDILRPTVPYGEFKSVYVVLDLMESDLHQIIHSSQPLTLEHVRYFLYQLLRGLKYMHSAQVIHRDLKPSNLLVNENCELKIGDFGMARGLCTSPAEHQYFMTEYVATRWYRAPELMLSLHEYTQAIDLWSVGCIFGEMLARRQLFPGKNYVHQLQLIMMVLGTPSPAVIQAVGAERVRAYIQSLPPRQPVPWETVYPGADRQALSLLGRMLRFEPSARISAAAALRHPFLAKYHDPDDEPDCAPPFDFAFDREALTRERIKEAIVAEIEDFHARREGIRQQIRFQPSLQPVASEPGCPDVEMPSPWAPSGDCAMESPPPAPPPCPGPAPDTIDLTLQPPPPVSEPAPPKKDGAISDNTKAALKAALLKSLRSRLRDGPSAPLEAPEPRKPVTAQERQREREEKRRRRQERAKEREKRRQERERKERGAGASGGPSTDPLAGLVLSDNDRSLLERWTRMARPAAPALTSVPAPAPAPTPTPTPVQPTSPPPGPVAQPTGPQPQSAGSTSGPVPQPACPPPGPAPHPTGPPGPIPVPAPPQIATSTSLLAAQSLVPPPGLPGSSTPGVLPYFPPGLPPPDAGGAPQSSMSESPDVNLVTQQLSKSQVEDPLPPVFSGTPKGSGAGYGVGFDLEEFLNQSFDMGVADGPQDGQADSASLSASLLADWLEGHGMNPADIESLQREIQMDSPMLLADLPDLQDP
# NAD(+) hydrolase SARM1 (Homo sapiens), sequence (Q6SZW1 whole entry, looked up, the tested form may be a part): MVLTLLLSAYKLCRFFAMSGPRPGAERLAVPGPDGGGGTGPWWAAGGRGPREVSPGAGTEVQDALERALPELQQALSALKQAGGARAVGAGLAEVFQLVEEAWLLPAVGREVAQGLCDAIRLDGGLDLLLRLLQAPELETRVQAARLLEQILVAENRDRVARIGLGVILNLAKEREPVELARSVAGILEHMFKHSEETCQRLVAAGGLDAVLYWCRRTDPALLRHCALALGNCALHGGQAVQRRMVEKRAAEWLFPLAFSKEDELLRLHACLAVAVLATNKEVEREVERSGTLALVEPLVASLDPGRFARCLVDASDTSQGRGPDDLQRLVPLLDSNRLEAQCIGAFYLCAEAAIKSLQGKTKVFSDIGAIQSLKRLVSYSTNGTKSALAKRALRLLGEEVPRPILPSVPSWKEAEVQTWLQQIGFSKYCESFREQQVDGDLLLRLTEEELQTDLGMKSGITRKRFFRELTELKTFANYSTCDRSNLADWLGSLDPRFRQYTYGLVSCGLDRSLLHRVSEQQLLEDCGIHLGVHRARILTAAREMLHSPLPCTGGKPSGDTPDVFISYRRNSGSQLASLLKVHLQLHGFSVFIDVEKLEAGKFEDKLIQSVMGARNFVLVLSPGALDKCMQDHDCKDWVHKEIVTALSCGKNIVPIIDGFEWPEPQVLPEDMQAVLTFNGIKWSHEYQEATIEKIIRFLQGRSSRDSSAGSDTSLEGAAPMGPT
# 6-phosphogluconate dehydrogenase, decarboxylating (Homo sapiens), sequence (P52209 whole entry, looked up): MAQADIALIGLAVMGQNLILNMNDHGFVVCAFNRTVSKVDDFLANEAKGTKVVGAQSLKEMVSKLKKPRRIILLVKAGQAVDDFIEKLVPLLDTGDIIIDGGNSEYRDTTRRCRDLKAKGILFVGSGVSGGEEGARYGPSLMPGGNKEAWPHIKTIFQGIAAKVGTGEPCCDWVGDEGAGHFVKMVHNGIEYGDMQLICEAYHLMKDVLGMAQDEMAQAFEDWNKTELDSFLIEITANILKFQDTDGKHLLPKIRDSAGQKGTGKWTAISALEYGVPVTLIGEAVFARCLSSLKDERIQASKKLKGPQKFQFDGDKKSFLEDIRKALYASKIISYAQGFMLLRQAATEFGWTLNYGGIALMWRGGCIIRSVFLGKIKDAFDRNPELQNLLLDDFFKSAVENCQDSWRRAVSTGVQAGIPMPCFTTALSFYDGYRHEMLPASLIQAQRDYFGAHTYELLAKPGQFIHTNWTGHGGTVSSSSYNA
structure (smiles),measurement,setting,value
CCCCCCCCCCCCCCCC[N+](C)(C)C,score,[1],0.03
same,cytochrome c release ratio,[2],2.11
same,inhibition of aggregation,[3],65.1%
same,parasite load remaining,[4],86.4% (inactive) and 31.9% (inactive)
same,viability,[4],75.1% and 81.2%
same,nuclear beta-catenin stimulation,[5]; at 10 µM,19.2% (inactive)
same,nuclear beta-catenin stimulation,"[5]; stimulation, at 2 µM",9.4%
same,insulin secretion stimulation,[6],-0.3% (inactive)
same,viability decrease,[7],100% (active)
same,tube area decrease,[8],109% (active)
same,GLP1 secretion stimulation,[9],40.8% (active)
same,inhibition of viability,[10],102% (active)
same,viability decrease (inhibition),[11],123% (active)
same,viability decrease (inhibition),[12],104% (active)
same,inhibition,[13],-5.61% (inactive)
same,red/green cell ratio (normalised),[14],0.49 (inactive)
same,normalised cell number,[14]; [21],0.64
same,normalised cell number,[14]; [22],0.31
same,activity remaining,[15],108% (inactive)
same,fold change,[16]; stronger effect = lower value,0.616 (active) and 0.9 (inactive)
same,fold change,[16]; [23],3.21 and 2.28
same,cell count,[16]; [24],4400 and 4060
same,cell count,[16]; [25],7150 and 4510
same,z-score,[17]; [26],-0.416 (inactive)
same,z-score,[17]; [27],-0.288
same,remaining NAD,[18],10 nM (inactive)
same,luciferase signal,[19],96 AU (inactive)
Cc1cccc(C)c1NC1=NCCCS1,score,[1],1.34
same,cytochrome c release ratio,[2],0.7
same,inhibition of aggregation,[3],87.3%
same,nuclear beta-catenin stimulation,[5]; at 10 µM,0.7% (inactive)
same,nuclear beta-catenin stimulation,"[5]; stimulation, at 2 µM",1.8%
same,insulin secretion stimulation,[6],3.2% (inactive)
same,viability decrease,[7],-8.6% (inactive)
same,tube area decrease,[8],-3.5% (inactive)
same,GLP1 secretion stimulation,[9],1.7% (inactive)
same,inhibition of viability,[10],10.6% (inactive)
same,viability decrease (inhibition),[11],-13.1% (inactive)
same,viability decrease (inhibition),[12],2.9% (inactive)
same,inhibition,[13],-17.7% (inactive)
same,red/green cell ratio (normalised),[14],1.15 (inactive)
same,normalised cell number,[14]; [21],1.1
same,normalised cell number,[14]; [22],1.27
same,activity remaining,[15],116% (inactive)
same,z-score,[17]; [26],-0.333 (inactive) and 0.534 (inactive) and -0.793 (inactive)
same,z-score,[17]; [27],-0.0574 and -0.344 and 0.356
same,remaining NAD,[18],10 nM (inactive)
same,luciferase signal,[19],36 AU (inactive)
same,z-score,[20],0.22 (inactive) and 0.48 (inactive)
O=c1oc2ccccc2c(O)c1Cc1c(O)c2ccccc2oc1=O,score,[1],0.69
same,cytochrome c release ratio,[2],0.7
same,inhibition of aggregation,[3],42.1%
same,parasite load remaining,[4],87.2% (inactive) and 95.3% (inactive) and 51.7% (inactive)
same,viability,[4],97.7% and 68.2% and 89.1%
same,nuclear beta-catenin stimulation,[5]; at 10 µM,-0.1% (inactive)
same,nuclear beta-catenin stimulation,"[5]; stimulation, at 2 µM",-2.5%
same,insulin secretion stimulation,[6],-1% (inactive)
same,viability decrease,[7],97.6% (active)
same,tube area decrease,[8],26% (inactive)
same,GLP1 secretion stimulation,[9],-3.4% (inactive)
same,inhibition of viability,[10],90.5% (active)
same,viability decrease (inhibition),[11],107% (active)
same,viability decrease (inhibition),[12],92.1% (active)
same,inhibition,[13],-29.3% (inactive)
same,red/green cell ratio (normalised),[14],0.99 (inactive)
same,normalised cell number,[14]; [21],1.34
same,normalised cell number,[14]; [22],1.32
same,activity remaining,[15],120% (inactive)
same,fold change,[16]; stronger effect = lower value,0.822 (inactive) and 0.882 (inactive) and 0.865 (inactive)
same,fold change,[16]; [23],1.17 and 1.33 and 1.22
same,cell count,[16]; [24],8510 and 8000 and 10400
same,cell count,[16]; [25],10300 and 9060 and 12000
same,z-score,[17]; [26],-0.183 (inactive) and 0.389 (inactive)
same,z-score,[17]; [27],-0.295 and 0.839
same,remaining NAD,[18],10 nM (inactive)
same,luciferase signal,[19],28 AU (inactive)
CCOP(=S)(OCC)Oc1ccc2c(C)c(Cl)c(=O)oc2c1,nuclear beta-catenin stimulation,[5]; at 10 µM,8.6% (inactive)
same,nuclear beta-catenin stimulation,"[5]; stimulation, at 2 µM",1.6%
same,insulin secretion stimulation,[6],-1.3% (inactive)
same,viability decrease,[7],-12.5% (inactive)
same,tube area decrease,[8],41% (active)
same,GLP1 secretion stimulation,[9],2.3% (inactive)
same,inhibition of viability,[10],-16% (inactive)
same,viability decrease (inhibition),[11],-55% (inactive)
same,viability decrease (inhibition),[12],-8.8% (inactive)
same,inhibition,[13],6.24% (inactive)
same,red/green cell ratio (normalised),[14],1.09 (inactive)
same,normalised cell number,[14]; [21],0.91
same,normalised cell number,[14]; [22],0.99
same,fold change,[16]; stronger effect = lower value,0.908 (inactive)
same,fold change,[16]; [23],1.03
same,cell count,[16]; [24],8520
same,cell count,[16]; [25],9380
same,remaining NAD,[18],10 nM (inactive)
same,luciferase signal,[19],72 AU (inactive)
CC(C)(C)NCC(O)c1cc(Cl)c(N)c(Cl)c1 (configuration not stated),score,[1],1.52
same,cytochrome c release ratio,[2],1.06
same,inhibition of aggregation,[3],29.4%
same,parasite load remaining,[4],72.5% (inactive) and 86% (inactive) and 37.5% (inactive)
same,viability,[4],109% and 74.6% and 102%
same,nuclear beta-catenin stimulation,[5]; at 10 µM,0% (inactive)
same,nuclear beta-catenin stimulation,"[5]; stimulation, at 2 µM",1.4%
same,insulin secretion stimulation,[6],3.8% (inactive)
same,viability decrease,[7],-1.4% (inactive)
same,tube area decrease,[8],13.7% (inactive)
same,GLP1 secretion stimulation,[9],0.6% (inactive)
same,inhibition of viability,[10],24.9% (inactive)
same,viability decrease (inhibition),[11],15.4% (inactive)
same,viability decrease (inhibition),[12],10.4% (inactive)
same,inhibition,[13],-5.11% (inactive)
same,red/green cell ratio (normalised),[14],1.04 (inactive)
same,normalised cell number,[14]; [21],1.05
same,normalised cell number,[14]; [22],1.09
same,activity remaining,[15],115% (inactive)
same,fold change,[16]; stronger effect = lower value,0.844 (inactive) and 0.889 (inactive)
same,fold change,[16]; [23],1.23 and 1.3
same,cell count,[16]; [24],8390 and 9780
same,cell count,[16]; [25],9940 and 11000
same,z-score,[17]; [26],0.503 (inactive) and 0.285 (inactive)
same,z-score,[17]; [27],0.0878 and 0.551
same,remaining NAD,[18],10 nM (inactive)
same,luciferase signal,[19],44 AU (inactive)
same,z-score,[20],0.41 (inactive)
c1ccc2c(c1)sc1ccccc12,score,[1],-0.17
same,cytochrome c release ratio,[2],0.98
same,inhibition of aggregation,[3],65.4%
same,parasite load remaining,[4],94.3% (inactive) and 69.4% (inactive)
same,viability,[4],70.5% and 91.8%
same,nuclear beta-catenin stimulation,[5]; at 10 µM,0.1% (inactive)
same,nuclear beta-catenin stimulation,"[5]; stimulation, at 2 µM",0.9%
same,insulin secretion stimulation,[6],-1.4% (inactive)
same,viability decrease,[7],-3.95% (inactive)
same,tube area decrease,[8],-9.2% (inactive)
same,GLP1 secretion stimulation,[9],-2.6% (inactive)
same,inhibition of viability,[10],-22.5% (inactive)
same,viability decrease (inhibition),[11],-1.8% (inactive)
same,viability decrease (inhibition),[12],3% (inactive)
same,inhibition,[13],9.3% (inactive)
same,red/green cell ratio (normalised),[14],1.2 (inactive)
same,normalised cell number,[14]; [21],1.12
same,normalised cell number,[14]; [22],1.35
same,activity remaining,[15],113% (inactive)
same,fold change,[16]; stronger effect = lower value,0.934 (inactive) and 0.791 (inactive)
same,fold change,[16]; [23],0.629 and 1.03
same,cell count,[16]; [24],8380 and 10000
same,cell count,[16]; [25],8970 and 12600
same,z-score,[17]; [26],-0.144 (inactive)
same,z-score,[17]; [27],-0.145
same,remaining NAD,[18],10 nM (inactive)
same,luciferase signal,[19],32 AU (inactive)
Cc1ccc(N=CN(C)C=Nc2ccc(C)cc2C)c(C)c1,parasite load remaining,[4],103% (inactive) and 56.6% (inactive)
same,viability,[4],84.4% and 95.1%
same,nuclear beta-catenin stimulation,[5]; at 10 µM,0.6% (inactive)
same,nuclear beta-catenin stimulation,"[5]; stimulation, at 2 µM",2.7%
same,insulin secretion stimulation,[6],1.3% (inactive)
same,viability decrease,[7],15.1% (inactive)
same,tube area decrease,[8],-4.8% (inactive)
same,GLP1 secretion stimulation,[9],-3.1% (inactive)
same,inhibition of viability,[10],2.47% (inactive)
same,viability decrease (inhibition),[11],-61.8% (inactive)
same,viability decrease (inhibition),[12],-5.9% (inactive)
same,inhibition,[13],17.7% (inactive)
same,red/green cell ratio (normalised),[14],1.11 (inactive)
same,normalised cell number,[14]; [21],1.13
same,normalised cell number,[14]; [22],1.26
same,activity remaining,[15],119% (inactive)
same,fold change,[16]; stronger effect = lower value,0.87 (inactive)
same,fold change,[16]; [23],1.15
same,cell count,[16]; [24],11000
same,cell count,[16]; [25],12600
same,remaining NAD,[18],10 nM (inactive)
same,luciferase signal,[19],32 AU (inactive)
